Test results published in PMC5540273 (PLoS ONE, 2017).

How the values were obtained:
Details in all cases: concentration: 1 μM, replicates: in singlicate; n = 1
YANK3 = tested on: T1, YANK3
T1 construct: gene STK32C

YES = tested on: T2, YES
T2 construct: gene YES1

YSK1 = tested on: T3, YSK1
T3 construct: gene STK25

YSK4 = tested on: T4, YSK4
T4 construct: gene MAP3K19

ZAK = tested on: ZAK
ZAP70 = tested on: ZAP70
p38-alpha = tested on: T5, p38-alpha
T5 construct: gene MAPK14

p38-beta = tested on: T6, p38-beta
T6 construct: gene MAPK11

p38-delta = tested on: p38-delta
p38-gamma = tested on: T7, p38-gamma
T7 construct: gene MAPK12
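Also: KINOMEscan kinase panel screen.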

COc1cc(Nc2nccc(N3CCC(NC(=O)c4cccc(NC(C)=O)c4)C3)n2)cc(OC)c1OC (stereo not drawn) [GSK1379754]
%Inh (YANK3): 0% | %Inh (YES): 18% | %Inh (YSK1): 3% | %Inh (YSK4): 19% | %Inh (ZAK): 0% | %Inh (ZAP70): 0% | %Inh (p38-alpha): 0% | %Inh (p38-beta): 0% | %Inh (p38-delta): 0% | %Inh (p38-gamma): 0%

COc1cc2ncn(-c3cc(OCc4sccc4Cl)c(C(N)=O)s3)c2cc1OC [GSK448459]
%Inh (YANK3): 0% | %Inh (YES): 6% | %Inh (YSK1): 0% | %Inh (YSK4): 89% | %Inh (ZAK): 0% | %Inh (ZAP70): 0% | %Inh (p38-alpha): 0% | %Inh (p38-beta): 0% | %Inh (p38-delta): 23% | %Inh (p38-gamma): 0%

c1ccc(-c2cc(-c3c[nH]nc3-c3ccccn3)ccn2)cc1 [GW576604]
%Inh (YANK3): 0% | %Inh (YES): 0% | %Inh (YSK1): 0% | %Inh (YSK4): 13% | %Inh (ZAK): 16% | %Inh (ZAP70): 0% | %Inh (p38-alpha): 47% | %Inh (p38-beta): 0% | %Inh (p38-delta): 40% | %Inh (p38-gamma): 0%

Cn1ccc2ncnc(Oc3ccc(NC(=O)Nc4ccncc4)c(Cl)c3)c21
%Inh (YANK3): 9% | %Inh (YES): 0% | %Inh (YSK1): 3% | %Inh (YSK4): 0% | %Inh (ZAK): 0% | %Inh (ZAP70): 7% | %Inh (p38-alpha): 0% | %Inh (p38-beta): 18% | %Inh (p38-delta): 4% | %Inh (p38-gamma): 8%

CN1c2ccc(NCc3ccc(F)cc3)cc2-c2c(cnn2C)S1(=O)=O
%Inh (YANK3): 0% | %Inh (YES): 0% | %Inh (YSK1): 0% | %Inh (YSK4): 8% | %Inh (ZAK): 0% | %Inh (ZAP70): 0% | %Inh (p38-alpha): 0% | %Inh (p38-beta): 0% | %Inh (p38-delta): 13% | %Inh (p38-gamma): 0%

Cc1ccc(C(=O)NCC(N)=O)cc1-n1c(C)cc(OCc2ccc(F)cc2F)c(Br)c1=O
%Inh (YANK3): 6% | %Inh (YES): 16% | %Inh (YSK1): 0% | %Inh (YSK4): 0% | %Inh (ZAK): 24% | %Inh (ZAP70): 0% | %Inh (p38-alpha): 100% | %Inh (p38-beta): 100% | %Inh (p38-delta): 18% | %Inh (p38-gamma): 8%

COc1ccc(Nc2ncc(C#N)c(Nc3ccccc3C(N)=O)n2)cc1N1CCN(C)CC1.Cl [GSK1558669]
%Inh (YANK3): 48% | %Inh (YES): 98.8% | %Inh (YSK1): 95.2% | %Inh (YSK4): 99.7% | %Inh (ZAK): 64% | %Inh (ZAP70): 98.1% | %Inh (p38-alpha): 0% | %Inh (p38-beta): 0% | %Inh (p38-delta): 0% | %Inh (p38-gamma): 32%

Cl.Oc1cccc(Nc2ccnc3cc(-c4ccncc4)ccc23)c1 [GW494601]
%Inh (YANK3): 0% | %Inh (YES): 94.6% | %Inh (YSK1): 7% | %Inh (YSK4): 91.7% | %Inh (ZAK): 84% | %Inh (ZAP70): 2% | %Inh (p38-alpha): 50% | %Inh (p38-beta): 0% | %Inh (p38-delta): 25% | %Inh (p38-gamma): 0%

O=C(Nc1n[nH]c2cc(-c3cccc(F)c3)ccc12)C1CC1 [SB-735464]
%Inh (YANK3): 0% | %Inh (YES): 1% | %Inh (YSK1): 0% | %Inh (YSK4): 82% | %Inh (ZAK): 8% | %Inh (ZAP70): 0% | %Inh (p38-alpha): 1% | %Inh (p38-beta): 7% | %Inh (p38-delta): 0% | %Inh (p38-gamma): 15%

CN1c2ccc(CNc3ccc(F)cc3)cc2-c2c(cnn2C)S1(=O)=O
%Inh (YANK3): 0% | %Inh (YES): 0% | %Inh (YSK1): 0% | %Inh (YSK4): 0% | %Inh (ZAK): 0% | %Inh (ZAP70): 0% | %Inh (p38-alpha): 0% | %Inh (p38-beta): 0% | %Inh (p38-delta): 0% | %Inh (p38-gamma): 14%

O=C1Cc2cc(Nc3nc(NCc4cccc(S(=O)(=O)C(F)(F)F)c4)ncc3C(F)(F)F)ccc2N1
%Inh (YANK3): 0% | %Inh (YES): 8% | %Inh (YSK1): 10% | %Inh (YSK4): 25% | %Inh (ZAK): 1% | %Inh (ZAP70): 9% | %Inh (p38-alpha): 22% | %Inh (p38-beta): 0% | %Inh (p38-delta): 15% | %Inh (p38-gamma): 0%

O=C(NOCC1CC1)c1ccc(F)c(F)c1Nc1ccc(I)cc1Cl
%Inh (YANK3): 0% | %Inh (YES): 0% | %Inh (YSK1): 0% | %Inh (YSK4): 0% | %Inh (ZAK): 0% | %Inh (ZAP70): 0% | %Inh (p38-alpha): 0% | %Inh (p38-beta): 19% | %Inh (p38-delta): 0% | %Inh (p38-gamma): 0%

O=c1cc(N2CCOCC2)nc2n(Cc3cccc(F)c3)ccn12 [GSK2297430]
%Inh (YANK3): 22% | %Inh (YES): 16% | %Inh (YSK1): 0% | %Inh (YSK4): 33% | %Inh (ZAK): 0% | %Inh (ZAP70): 0% | %Inh (p38-alpha): 43% | %Inh (p38-beta): 0% | %Inh (p38-delta): 22% | %Inh (p38-gamma): 0%

NS(=O)(=O)CCc1cccc(Nc2nccc(-c3c(-c4cccc(NC(=O)c5c(F)cccc5F)c4)nn4ccccc34)n2)c1 [GSK336735]
%Inh (YANK3): 37% | %Inh (YES): 99.8% | %Inh (YSK1): 24% | %Inh (YSK4): 20% | %Inh (ZAK): 98.4% | %Inh (ZAP70): 0% | %Inh (p38-alpha): 97.8% | %Inh (p38-beta): 98.7% | %Inh (p38-delta): 54% | %Inh (p38-gamma): 0%

CN(C1=C(c2ccccc2)C(=O)NC1=O)c1ccccc1 [SB-334860]
%Inh (YANK3): 17% | %Inh (YES): 17% | %Inh (YSK1): 21% | %Inh (YSK4): 9% | %Inh (ZAK): 79% | %Inh (ZAP70): 0% | %Inh (p38-alpha): 0% | %Inh (p38-beta): 5% | %Inh (p38-delta): 22% | %Inh (p38-gamma): 5%

N#Cc1ccc(-c2cc(-c3c[nH]nc3-c3ccccn3)ccn2)cc1 [GW693028]
%Inh (YANK3): 6% | %Inh (YES): 13% | %Inh (YSK1): 0% | %Inh (YSK4): 33% | %Inh (ZAK): 15% | %Inh (ZAP70): 0% | %Inh (p38-alpha): 30% | %Inh (p38-beta): 0% | %Inh (p38-delta): 22% | %Inh (p38-gamma): 0%

CSc1ccc(-c2cc3ncnc(SCC(=O)O)c3s2)cc1
%Inh (YANK3): 0% | %Inh (YES): 0% | %Inh (YSK1): 0% | %Inh (YSK4): 7% | %Inh (ZAK): 0% | %Inh (ZAP70): 0% | %Inh (p38-alpha): 0% | %Inh (p38-beta): 0% | %Inh (p38-delta): 34% | %Inh (p38-gamma): 5%

CCc1nc(-c2cccc(C)c2)c(-c2ccnc(NCc3ccccc3)c2)s1
%Inh (YANK3): 19% | %Inh (YES): 0% | %Inh (YSK1): 6% | %Inh (YSK4): 0% | %Inh (ZAK): 11% | %Inh (ZAP70): 0% | %Inh (p38-alpha): 99.8% | %Inh (p38-beta): 69% | %Inh (p38-delta): 0% | %Inh (p38-gamma): 0%

COc1cc2c(cc1OCCN1CCN(C)CC1)ncc1c3ccc(C#N)cc3[nH]c21
%Inh (YANK3): 35% | %Inh (YES): 3% | %Inh (YSK1): 0% | %Inh (YSK4): 89% | %Inh (ZAK): 0% | %Inh (ZAP70): 0% | %Inh (p38-alpha): 0% | %Inh (p38-beta): 1% | %Inh (p38-delta): 7% | %Inh (p38-gamma): 35%

Fc1ccc(-c2ncn(CCCN3CCOCC3)c2-c2cccnc2)cc1 [SB-211743]
%Inh (YANK3): 0% | %Inh (YES): 0% | %Inh (YSK1): 0% | %Inh (YSK4): 22% | %Inh (ZAK): 0% | %Inh (ZAP70): 0% | %Inh (p38-alpha): 0% | %Inh (p38-beta): 0% | %Inh (p38-delta): 0% | %Inh (p38-gamma): 48%

Cc1nnc(-c2ccc(C)c(-c3ccc(C(=O)Nc4ccc(NS(C)(=O)=O)cc4)cc3)c2)o1 [GW702865]
%Inh (YANK3): 17% | %Inh (YES): 11% | %Inh (YSK1): 0% | %Inh (YSK4): 0% | %Inh (ZAK): 0% | %Inh (ZAP70): 15% | %Inh (p38-alpha): 99.7% | %Inh (p38-beta): 70% | %Inh (p38-delta): 17% | %Inh (p38-gamma): 0%
